Measured values published in paper PMC4242493, “Sequence specificity incompletely defines the genome-wide occupancy of Myc”.
The full ranking holds about 33,000 sequences; the median of “normalized occupancy” is about 0.075, and the highest 2% start at about 0.095. What follows is part of a selection rich in the highest values, with near analogues and random picks from the rest.

Each sequence was assayed against MaxL homodimer (Homo sapiens, UniProt P61244 1-160) (assay: universal protein-binding microarray (PBM); PBS-based mixture, 10 nM His-tagged protein dimer, 2% milk, 200 ng/uL BSA, 50 ng/uL salmon testes DNA, 0.02% TX-100; detection with Alexa 488 anti-His antibody;; high values mean tight binding). Settings: protein: recombinant; tags: C-terminal His-tag (pET21a); chain copies: 2; dsDNA, one strand shown.
Chain of MaxL homodimer (P61244 whole entry): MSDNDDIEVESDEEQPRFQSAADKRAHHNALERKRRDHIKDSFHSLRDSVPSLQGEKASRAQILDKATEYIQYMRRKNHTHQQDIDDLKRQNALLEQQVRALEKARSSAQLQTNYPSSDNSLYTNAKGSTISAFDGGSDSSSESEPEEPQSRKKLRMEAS
Method in brief: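 Agilent 4 x 44 K arrays carrying the 'all 10-mer' universal design were incubated with His-tagged protein dimer at 10 nM. Protein that bound was tagged using fluorophore-conjugated anti-His antibody at 10 ng/μL, and a GenePix 4400A scanned the arrays to give an intensity for every 8-mer. Each binding occupancy value expresses an intensity relative to the top-ranked intensity.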
For AATTATCG, the binding signal was 0.0772 normalized occupancy.
CCACGAGA showed a binding signal of 0.1 normalized occupancy.
AAATGCGA showed a binding signal of 0.0758 normalized occupancy.
ACATGAAG was tested, and the binding signal was 0.0842 normalized occupancy.
In the case of CCAATGGA, the binding signal is reported as 0.0747 normalized occupancy.
Sequence TCAGGCAA has a binding signal of 0.0718 normalized occupancy.
Work on AAGTGTGG yielded a binding signal of 0.0819 normalized occupancy.
For AATCCACG, the binding signal was 0.0813 normalized occupancy.
Work on GACATTAC yielded a binding signal of 0.0843 normalized occupancy.
For AATGCGTC, the binding signal was 0.0736 normalized occupancy.
With AAGGTGAC the binding signal was 0.0729 normalized occupancy.
In the case of AATGTGAC, the binding signal is reported as 0.0908 normalized occupancy.
Work on AATGCATC yielded a binding signal of 0.0763 normalized occupancy.
With CCACGGGC the binding signal was 0.076 normalized occupancy.
In the case of AACGCAAG, the binding signal is reported as 0.073 normalized occupancy.
GCCTGGCA was tested, and the binding signal was 0.0722 normalized occupancy.
Work on AGTGCATC yielded a binding signal of 0.0772 normalized occupancy.
CAATGCGC gave a binding signal of 0.0788 normalized occupancy.
Work on CAACGTTC yielded a binding signal of 0.0755 normalized occupancy.
With GCATGATA the binding signal was 0.0994 normalized occupancy.
For CGTTATGA, the binding signal was 0.0829 normalized occupancy.
In the case of AAAAAGCA, the binding signal is reported as 0.078 normalized occupancy.
For CACATTGA, the binding signal was 0.0932 normalized occupancy.
Work on GAGTGGAC yielded a binding signal of 0.0761 normalized occupancy.
AAGAAGGC was tested, and the binding signal was 0.0751 normalized occupancy.
GACCTTAC gave a binding signal of 0.0765 normalized occupancy.
For CATGCTCC, the binding signal was 0.105 normalized occupancy.
In the case of AGAGCATA, the binding signal is reported as 0.0815 normalized occupancy.
With ATACGAGA the binding signal was 0.0785 normalized occupancy.
For CCTCATGC, the binding signal was 0.109 normalized occupancy.
CGAATAAA gave a binding signal of 0.0729 normalized occupancy.
For AATTAAGC, the binding signal was 0.0756 normalized occupancy.
AGATGCCC was tested, and the binding signal was 0.0786 normalized occupancy.
For CACATGCC, the binding signal was 0.134 normalized occupancy.
AATCACCT was tested, and the binding signal was 0.0853 normalized occupancy.
For ACCACGTG, the binding signal was 0.773 normalized occupancy.
With CCACGCAC the binding signal was 0.0964 normalized occupancy.
Work on AACGCGGA yielded a binding signal of 0.0818 normalized occupancy.
With GCGTGGTA the binding signal was 0.111 normalized occupancy.
Work on ATCATATA yielded a binding signal of 0.0893 normalized occupancy.
Sequence ATTACCTA has a binding signal of 0.0784 normalized occupancy.
Work on ACTCACAT yielded a binding signal of 0.0886 normalized occupancy.
AGTGACCA gave a binding signal of 0.0753 normalized occupancy.
With AGGCGCGC the binding signal was 0.0762 normalized occupancy.
Sequence GAACATGC has a binding signal of 0.089 normalized occupancy.
With CTAACATC the binding signal was 0.0796 normalized occupancy.
Sequence ATCGCATG has a binding signal of 0.108 normalized occupancy.
Work on ACGTGTCC yielded a binding signal of 0.0932 normalized occupancy.
ACGCGTAA was tested, and the binding signal was 0.0882 normalized occupancy.
GACGGTCA was tested, and the binding signal was 0.0718 normalized occupancy.
With ATCACATA the binding signal was 0.0859 normalized occupancy.
CATGTGCC showed a binding signal of 0.149 normalized occupancy.
In the case of CCGACGAC, the binding signal is reported as 0.0752 normalized occupancy.
ACGGCGTC showed a binding signal of 0.0722 normalized occupancy.
CGCGCGAG gave a binding signal of 0.0787 normalized occupancy.
Sequence GATTTAGA has a binding signal of 0.0724 normalized occupancy.
For ACATGCGC, the binding signal was 0.109 normalized occupancy.
CCACGTAG was tested, and the binding signal was 0.0817 normalized occupancy.
AGATGCGC was tested, and the binding signal was 0.077 normalized occupancy.
AGTGTTAA gave a binding signal of 0.0742 normalized occupancy.
For ATTCTATG, the binding signal was 0.0827 normalized occupancy.
For AGGCATAG, the binding signal was 0.0784 normalized occupancy.
CATGCACG showed a binding signal of 0.101 normalized occupancy.
CAGGCACC was tested, and the binding signal was 0.0774 normalized occupancy.
CACAAGAG showed a binding signal of 0.0792 normalized occupancy.
GATTGGGA was tested, and the binding signal was 0.076 normalized occupancy.
For ACGTGTTC, the binding signal was 0.104 normalized occupancy.
For CTCTCGAA, the binding signal was 0.0729 normalized occupancy.
Work on AGTCACAA yielded a binding signal of 0.0805 normalized occupancy.
AGCATGAG was tested, and the binding signal was 0.102 normalized occupancy.
Sequence CACTTCGG has a binding signal of 0.0755 normalized occupancy.
With GGTTCTAC the binding signal was 0.0735 normalized occupancy.
For AGTTCTAC, the binding signal was 0.0751 normalized occupancy.
CACGTGCA showed a binding signal of 0.588 normalized occupancy.
Work on AACGCTGA yielded a binding signal of 0.0816 normalized occupancy.
In the case of GGCGGTGA, the binding signal is reported as 0.0725 normalized occupancy.
ATGACAGC gave a binding signal of 0.0803 normalized occupancy.
For AGAATGGC, the binding signal was 0.0756 normalized occupancy.
ACGTGAGT was tested, and the binding signal was 0.0893 normalized occupancy.
For ATAACACA, the binding signal was 0.0874 normalized occupancy.
In the case of TATGCTGA, the binding signal is reported as 0.0773 normalized occupancy.
Work on CGCCACAA yielded a binding signal of 0.076 normalized occupancy.
With CCATGGTC the binding signal was 0.0849 normalized occupancy.
Sequence CATGCTTA has a binding signal of 0.104 normalized occupancy.
In the case of CCACGCCC, the binding signal is reported as 0.0948 normalized occupancy.
AGTAGGAT gave a binding signal of 0.076 normalized occupancy.
AATGCCTA gave a binding signal of 0.0747 normalized occupancy.
For ACTTTTAT, the binding signal was 0.0748 normalized occupancy.
For GACGCGAA, the binding signal was 0.0735 normalized occupancy.
For ACATAGAA, the binding signal was 0.0839 normalized occupancy.
CGTTACAC showed a binding signal of 0.0819 normalized occupancy.
ACACGCGA was tested, and the binding signal was 0.116 normalized occupancy.
In the case of GTGCTGAA, the binding signal is reported as 0.0776 normalized occupancy.
GTACGGAA was tested, and the binding signal was 0.0756 normalized occupancy.
Work on AGTGGTCA yielded a binding signal of 0.0751 normalized occupancy.
CAAGCGAA showed a binding signal of 0.0755 normalized occupancy.
AATTCCGA gave a binding signal of 0.0729 normalized occupancy.
Work on AAAGCAGT yielded a binding signal of 0.0719 normalized occupancy.
AGAACGAC gave a binding signal of 0.0774 normalized occupancy.
AGCCACGA gave a binding signal of 0.0883 normalized occupancy.
Work on CTAAGAAA yielded a binding signal of 0.0728 normalized occupancy.
Sequence CATACGCG has a binding signal of 0.0762 normalized occupancy.
In the case of ATAGTCAG, the binding signal is reported as 0.0801 normalized occupancy.
CCATGCCA showed a binding signal of 0.0875 normalized occupancy.
With AGTTTTTG the binding signal was 0.0729 normalized occupancy.
In the case of AGAACGTA, the binding signal is reported as 0.0742 normalized occupancy.
Work on GAATTCTA yielded a binding signal of 0.0768 normalized occupancy.
Work on AGAGTGAC yielded a binding signal of 0.0747 normalized occupancy.
GCCATCAC showed a binding signal of 0.0781 normalized occupancy.
CTGAATCC showed a binding signal of 0.0737 normalized occupancy.
Work on CACCCATC yielded a binding signal of 0.0827 normalized occupancy.
ACATTTTG showed a binding signal of 0.0837 normalized occupancy.
CAGCGTGA was tested, and the binding signal was 0.104 normalized occupancy.
CAACACGC showed a binding signal of 0.0995 normalized occupancy.
For AAAGCACT, the binding signal was 0.0757 normalized occupancy.
Sequence CACCATGC has a binding signal of 0.108 normalized occupancy.
Work on AGACATGC yielded a binding signal of 0.102 normalized occupancy.
AGCGCATA was tested, and the binding signal was 0.0757 normalized occupancy.
Sequence CCGTGCAG has a binding signal of 0.0778 normalized occupancy.
With AACGTGTC the binding signal was 0.101 normalized occupancy.
CTAGGAGA gave a binding signal of 0.0761 normalized occupancy.
In the case of AGGTGATA, the binding signal is reported as 0.0839 normalized occupancy.
For AGATGTTA, the binding signal was 0.0811 normalized occupancy.
Sequence ACGACGTA has a binding signal of 0.0786 normalized occupancy.
For AACATGGG, the binding signal was 0.0935 normalized occupancy.
ACTAACAA was tested, and the binding signal was 0.0766 normalized occupancy.
Work on AAGGTGGC yielded a binding signal of 0.0758 normalized occupancy.
AATGTGGA showed a binding signal of 0.0903 normalized occupancy.
In the case of GTCACTAA, the binding signal is reported as 0.0757 normalized occupancy.
With ACATGTAC the binding signal was 0.0958 normalized occupancy.
AATGCATA gave a binding signal of 0.0839 normalized occupancy.
Work on CAAGGAAC yielded a binding signal of 0.079 normalized occupancy.
With ACGGTGGC the binding signal was 0.079 normalized occupancy.
For ATGTGACA, the binding signal was 0.0901 normalized occupancy.
ACGCCTGC was tested, and the binding signal was 0.0743 normalized occupancy.
In the case of ACAACATG, the binding signal is reported as 0.0952 normalized occupancy.
CCATGGCG showed a binding signal of 0.0768 normalized occupancy.
In the case of AACGTGAA, the binding signal is reported as 0.0849 normalized occupancy.
Sequence CATGCCGA has a binding signal of 0.102 normalized occupancy.
GCCATGCC showed a binding signal of 0.0963 normalized occupancy.
Work on ACATGCGG yielded a binding signal of 0.129 normalized occupancy.
With AGCGCCTA the binding signal was 0.0724 normalized occupancy.
TCATGCAA was tested, and the binding signal was 0.0829 normalized occupancy.
Sequence CTCCACGA has a binding signal of 0.0817 normalized occupancy.
Sequence ACGCCTGG has a binding signal of 0.0735 normalized occupancy.
For CCGTTCTC, the binding signal was 0.0814 normalized occupancy.
In the case of GTTGCCCA, the binding signal is reported as 0.0762 normalized occupancy.
Work on CACGATGG yielded a binding signal of 0.0884 normalized occupancy.
GCGTGAGC gave a binding signal of 0.091 normalized occupancy.
CGAGATGC gave a binding signal of 0.078 normalized occupancy.
ACGCACGG was tested, and the binding signal was 0.0828 normalized occupancy.
CAACGTAC showed a binding signal of 0.0758 normalized occupancy.
AACCCGTG was tested, and the binding signal was 0.0816 normalized occupancy.
Work on GAACCAAC yielded a binding signal of 0.0752 normalized occupancy.
For AGCACGCG, the binding signal was 0.156 normalized occupancy.
With CACGTGGG the binding signal was 0.707 normalized occupancy.
In the case of CACGTGTA, the binding signal is reported as 0.536 normalized occupancy.
Sequence ACCATTAG has a binding signal of 0.0781 normalized occupancy.
With CCACGCGG the binding signal was 0.32 normalized occupancy.
For CCGTGGAA, the binding signal was 0.0755 normalized occupancy.
For TACGCGGA, the binding signal was 0.0723 normalized occupancy.
Sequence ATGGCAGG has a binding signal of 0.0815 normalized occupancy.
With TCCATGCA the binding signal was 0.0861 normalized occupancy.
In the case of AACATGGC, the binding signal is reported as 0.0896 normalized occupancy.
With AACGTCCG the binding signal was 0.0721 normalized occupancy.
CATAGGCG gave a binding signal of 0.0751 normalized occupancy.
Sequence TAGACCTA has a binding signal of 0.0731 normalized occupancy.
CAGGCATA gave a binding signal of 0.0804 normalized occupancy.
ACATACAG was tested, and the binding signal was 0.0868 normalized occupancy.
ACGCGCCC gave a binding signal of 0.0753 normalized occupancy.
CACGTGTC gave a binding signal of 0.574 normalized occupancy.
Sequence AAGGTGTC has a binding signal of 0.0775 normalized occupancy.
